We go through 41 targets from the supplement of paper PMC12067093, “Discovery and optimisation of a covalent ligand for TRIM25 and its application to targeted protein ubiquitination” (Chemical Science, 2025).

Of roughly 21,000 targets only a part is listed; those with the largest changes were picked by preference.

Compound in the assay: CC1Cc2ccccc2N1C(=O)C1CCCN(C1)C(=O)CCl (mixture of isomers) [TRIM25 ligand 11 (diastereomer mixture)]
The experiment in a line: probe-labelled cysteine peptide fold change vs DMSO (competition) (log2 fold change); higher = less target engagement (more negative = stronger competition). Particulars: THP-1, incubation time: 4 h.
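Note: competitive chemoproteomic profiling in live THP-1 cells with an iodoacetamide desthiobiotin (IA-DTB) probe, comparing probe-labelled peptide intensities in compound-treated cells against DMSO-treated controls.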

With “NAA25_Q14CX7_339_SQGCNDEYK (UniProt Q14CX7)”, the “probe-labelled cysteine peptide fold change” value is, setting by setting: (10 µM) 0.0881; (50 µM) -0.0602.
The matching figures for “MIS12_Q9H081_133_YKTELCTK (UniProt Q9H081)”: -0.0461 and 0.0357.
Consider “MGST3_O14880_56_YKVEYPIMYSTDPENGHIFNCIQR (UniProt O14880)”, for which the “probe-labelled cysteine peptide fold change” value is 0.0746 (10 µM) and -0.113 (50 µM).
For the target “MICALL1_Q8N3F8_194_CSSTLLPGAYENGPEEGTFVCAEHCAR (UniProt Q8N3F8)”, the “probe-labelled cysteine peptide fold change” value (10 µM) is 0.154 and the “probe-labelled cysteine peptide fold change” value (50 µM) is -0.0569.
As to “MGMT_P16455_145_GNPVPILIPCHR (UniProt P16455)”, the “probe-labelled cysteine peptide fold change” value (10 µM) was -0.499 and the “probe-labelled cysteine peptide fold change” value (50 µM) is -1.05.
The matching figures for “NCAPG_Q9BPX3_177_DDECPVVNAYATLIENDSNPEVR (UniProt Q9BPX3)”: -0.316 and -0.473.
The corresponding values for “MT1E_P04732_50_CAQGCVCK<|>MT1F_P04733_50_CAQGCVCK<|>MT1B_P07438_50_CAQGCVCK<|>MT1L_Q93083_50_CAQGCVCK (UniProt Q93083+P07438+P04733+P04732)” are -0.000901 and 0.116.
Turning to “MECP2_P51608_429_GGSLESDGCPKEPAK (UniProt P51608)”, the “probe-labelled cysteine peptide fold change” value is, setting by setting: (10 µM) -0.274; (50 µM) -0.613.
The matching figures for “LUC7L3_O95232_58_SDLGPCEK (UniProt O95232)”: -0.0397 and -0.155.
The matching figures for “MYO9B_Q13459_1169_HIQSCK (UniProt Q13459)”: -0.0237 and -0.105.
“MYCBP2_O75592_3786_NITINCVK (UniProt O75592)”: the “probe-labelled cysteine peptide fold change” value runs as follows: (10 µM) -0.237; (50 µM) 0.117.
The corresponding values for “NADK2_Q4G0N4_311_SSGLNLCTGTGSK (UniProt Q4G0N4)” are -0.0288 and -0.0319.
The corresponding values for “NBEAL2_Q6ZNJ1_2335_ALEGIISNFGQTPCQLLK (UniProt Q6ZNJ1)” are 0.0509 and -0.034.
For “NAXD_Q8IW45_261_GERDILSNGQQVLVCSQEGSSR (UniProt Q8IW45)”, the “probe-labelled cysteine peptide fold change” value was found to be 0.0581 (10 µM) and 0.131 (50 µM).
In the case of “MTMR3_Q13615_188_LCGSYPQELIVPAWITDK (UniProt Q13615)”, the “probe-labelled cysteine peptide fold change” value reads like this: (10 µM) 0.105; (50 µM) 0.265.
The corresponding values for “MYO18A_Q92614_1046_LHFVHCFLPVAEGWAGEPR (UniProt Q92614)” are 0.231 and 0.422.
The corresponding values for “MDN1_Q9NU22_1400_TTICQVFAALANQK (UniProt Q9NU22)” are 0.156 and 0.0599.
For the target “MSH6_P52701_1158+1165_QAGLLAVMAQMGCYVPAEVCR (UniProt P52701)”, the “probe-labelled cysteine peptide fold change” value is, setting by setting: (10 µM) -0.115; (50 µM) -0.66.
The matching figures for “MOCS3_O95396_193_YLVNDACVLAGRPLVSASALR (UniProt O95396)”: -0.0913 and -0.0185.
Consider “LYST_Q99698_3649_LCYVQSLAGHK (UniProt Q99698)”, for which the “probe-labelled cysteine peptide fold change” value was 0.0365 (10 µM) and -0.124 (50 µM).
The corresponding values for “MOB4_Q9Y3A3_134_HTLDGAACLLNSNK (UniProt Q9Y3A3)” are -0.19 and -0.629.
The matching figures for “MDN1_Q9NU22_882_LFACMNPATDVGKR (UniProt Q9NU22)”: -0.0968 and -0.078.
For “MTREX_P42285_983_LEIDEETYLSSFKPHLMDVVYTWATGATFAHICK (UniProt P42285)”, the “probe-labelled cysteine peptide fold change” value runs as follows: (10 µM) 0.115; (50 µM) -0.0469.
The corresponding values for “NCAPH_Q15003_114_FTNTQITEHYSTCIK (UniProt Q15003)” are 0.199 and -0.135.
For “MRPS24_Q96EL2_103_FMWGTFPGCLADQLVLK (UniProt Q96EL2)”, the “probe-labelled cysteine peptide fold change” value worked out at 0.183 (10 µM) and 0.203 (50 µM).
With “MTMR1_Q13613_438_TSVVVHCSDGWDR (UniProt Q13613)”, the “probe-labelled cysteine peptide fold change” value runs as follows: (10 µM) 0.559; (50 µM) -0.0364.
The corresponding values for “MCM6_Q14566_351_NLYHNLCTSLFPTIHGNDEVK (UniProt Q14566)” are 0.107 and 0.0102.
The corresponding values for “MRC2_Q9UBG0_213_EDGHLWCATTQDYGKDER (UniProt Q9UBG0)” are -0.0873 and -0.0151.
The matching figures for “MAT1A_Q00266_34_ICDQISDAVLDAHLK (UniProt Q00266)”: 0.555 and 0.255.
In the case of “MATR3_P43243_230_CRDDSFFGETSHNYHK (UniProt P43243)”, the “probe-labelled cysteine peptide fold change” value is, setting by setting: (10 µM) 0.0188; (50 µM) -0.0509.
The matching figures for “MTA2_O94776_106_CSVTLLNETDILSQYLEK (UniProt O94776)”: 0.0256 and 0.178.
The corresponding values for “NAPA_P54920_212+215_AALCHFCIDMLNAK (UniProt P54920)” are -0.0124 and 0.149.
In the case of “MAN2C1_Q9NTJ4_871_WMDLSEHGFGLALLNDCK (UniProt Q9NTJ4)”, the “probe-labelled cysteine peptide fold change” value is, setting by setting: (10 µM) 0.38; (50 µM) 0.327.
For “MLST8_Q9BVC4_107_WMYTGGEDCTAR (UniProt Q9BVC4)”, the “probe-labelled cysteine peptide fold change” value was 0.0109 (10 µM) and -0.0842 (50 µM).
As for “NASP_P49321_568_LGEVSVESENYVQAVEEFQSCLNLQEQYLEAHDR (UniProt P49321)”, the “probe-labelled cysteine peptide fold change” value is -0.127 (10 µM) and 0.217 (50 µM).
The corresponding values for “MAPRE2_Q15555_279_EIELLCQEHGQENDDLVQR (UniProt Q15555)” are -0.0442 and -0.23.
The corresponding values for “MED14_O60244_635_AGEMCAFNK (UniProt O60244)” are -0.0268 and -0.0566.
The matching figures for “NCAPD3_P42695_361_ILLQHICAK (UniProt P42695)”: -0.145 and 0.173.
As for “MYH9_P35579_671_CIIPNHEKK (UniProt P35579)”, the “probe-labelled cysteine peptide fold change” value is -0.608 (10 µM) and -0.373 (50 µM).
The corresponding values for “MSTO1_Q9BUK6_232_LHFYVEECDYLQGFQILCDLHDGFSGVGAK (UniProt Q9BUK6)” are 0.183 and -0.0331.
The corresponding values for “MOV10_Q9HCE1_172_NGGTQSVTLTHLFPLCR (UniProt Q9HCE1)” are 0.234 and 0.148.
